Screen size: about 4,800 compounds; about 420 (8.8%) showed an effect of 50% or more. The full list was thinned out, with strong results kept by preference.
The molecules below were run on Plasmodium falciparum (assay: Confirmatory screen in NF54 nanoGlo assay, in single point, at 2uM, 72h). Conditions: timepoint 72 hour.
Type: functional, Erythrocyte
CN(C)C1(CNc2nc(C(F)(F)F)nc3cc(F)ccc23)CCCCCC1 was tested, and the “% Inhibition” value was 61%.
With Cc1cnccc1NCCNCc1ccc(OC(C)C)c(Cl)c1 the “% Inhibition” value was 73%.
For CC(C)CCOc1ccc2[nH]c(-c3cc(N4CCC[C@@H]4CS(C)(=O)=O)ccn3)cc2c1, the “% Inhibition” value was 99%.
In the case of CN(CCCn1ccnc1)c1ccnc2cc(Br)ccc12, the “% Inhibition” value is reported as 99%.
For Fc1cccc(Cl)c1CN1CCC(NC[C@H]2CCCOC2)CC1, the “% Inhibition” value was 24%.
With c1ccc2c(Nc3ccc4[nH]cnc4c3)c3ccccc3nc2c1 the “% Inhibition” value was 98%.
With CN(C)Cc1cccc(CCNCc2csc(-c3ccc(C(F)(F)F)cc3)n2)c1 the “% Inhibition” value was 74%.
O[C@H](COc1ccccc1CNCc1cc(-c2ccccc2)[nH]n1)CN1CCCCC1 was tested, and the “% Inhibition” value was 80%.
For CCCN(CCN1CCN(CC)CC1)c1nc(-c2ccccn2)nc2c1CCC2, the “% Inhibition” value was 6%.
With CCN1CCN(c2ccccc2CNCCC2CCN(C)CC2)CC1 the “% Inhibition” value was 18%.
With CCOc1cccc(N2CCN(C(=O)c3cc(-c4ccc(F)cc4)[nH]n3)CC2)n1 the “% Inhibition” value was 32%.
With CN1CCN(CCNC2CCN3CCCC3C2)C(c2ccccc2)C1 (stereo not drawn) the “% Inhibition” value was 32%.
In the case of CN1CCN(CCc2ccc(N[C@H]3CCCN(Cc4ccccc4)C3(C)C)cc2)CC1, the “% Inhibition” value is reported as 10%.
With Cc1cnccc1N1CCCN(Cc2ccccc2OCCN2CCN(C)CC2)CC1 the “% Inhibition” value was 99%.
COc1ccc2[nH]cc(C3=CCN(c4ccc5nnc(-c6ccccc6F)n5n4)CC3)c2c1 was tested, and the “% Inhibition” value was 51%.
With COc1ccc(-c2cncc(C(=O)NCC3CCN(CCN(C)C)CC3)c2)cc1 the “% Inhibition” value was 94%.
With Clc1ccc2[nH]c3c(c2c1)CCCC3NC1CCN(C2CCOC2)CC1 (stereo not drawn) the “% Inhibition” value was 81%.
For CC(CNc1nc(NCC(C)N2CCOCC2)c2cc(Cl)ccc2n1)N1CCOCC1 (stereo not drawn), the “% Inhibition” value was 87%.
In the case of Nc1cc(N2CCC(c3nc4cc(F)ccc4[nH]3)CC2)nc(N2CCOCC2)n1, the “% Inhibition” value is reported as 39%.
In the case of Nc1ccc(-c2cc(OC(F)(F)F)ccc2O)cn1, the “% Inhibition” value is reported as 11%.
In the case of Cc1cc(NC[C@H]2CN(CC(C)C)CCO2)c2ccccc2n1, the “% Inhibition” value is reported as 26%.
With O=C1CN(C(=O)c2ccnc3ccccc23)CCN1Cc1ccccc1F the “% Inhibition” value was 53%.
Cc1ccc(-c2cc(C(=O)NC3CCN(C4CCN(C)CC4)CC3)n[nH]2)cc1C was tested, and the “% Inhibition” value was 98%.
For Cc1ccc2nc(NC[C@H]3CCN(C4CC4)C3)cc(C)c2c1, the “% Inhibition” value was 93%.
For CN(C[C@H](O)COc1ccccc1CN1CCC(c2ccncc2)CC1)C1CCCCC1, the “% Inhibition” value was 39%.
For NCCCCc1c(-c2cccnc2)[nH]c2c(Cl)cc(Cl)cc12, the “% Inhibition” value was 55%.
For Brc1ccc2[nH]c3c(c2c1)CCCC3NC1CCc2[nH]cnc2C1 (stereo not drawn), the “% Inhibition” value was 97%.
For Cc1ccc2[nH]cc(-c3cc(N4CCOCC4)nc(N)n3)c2c1, the “% Inhibition” value was 57%.

Reference: ChEMBL document CHEMBL5308541, “MAIP: An Open-Source Tool to Enrich High-Throughput Screening Output and Identify Novel, Druglike Molecules with Antimalarial Activity” (ACS Med Chem Lett, 2023)
